“And” between values parts separate entries of the source, which are not always exact repeats. Equal entries are not always repeated. Results filed as inconclusive are left out. The source made the active and inactive calls. Unless noted, calls follow the shape of the dose curve; as a rule, active = well fitted curve in the direction sought with a large enough effect; inconclusive = small, poorly fitted or top-dose-only effect, or another doubt; inactive = no such curve, though single readings can be large; an effect the other way counts as inactive or inconclusive.
Key:
[1] = qHTS assay for small molecule agonists of the antioxidant response element (ARE) signaling pathway (AID 651741; active = well fitted activation curve with a large enough effect in the signal ratio; the % refers to the signal ratio; also: potency is read from the fitted curve at half-maximal effect; as to activation: % of control where 0% means no effect)
Method in brief: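 Compounds in DMSO are pinned onto HepG2 ARE-bla cells (2,000/well) that were preincubated 5 h; plates stay 16 h at 37 C, then beta-lactamase activity is detected with LiveBLAzer B/G substrate by fluorescence.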

[2] = qHTS assay for small molecule activators of the p53 signaling pathway (AID 651743; active = well fitted activation curve with a large enough effect in the signal ratio, not every such curve was filed as active; the % refers to the signal ratio; also: potency is read from the fitted curve at half-maximal effect; as to activation: series mostly up to about 92 µM; % of control where 0% means no effect); conditions: HCT-116 p53RE-bla, beta-lactamase FRET ratio, 16 h; activation: stronger effect = higher value
Method in brief: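 Cell-based beta-lactamase reporter (p53 response elements, HCT-116 background). After a 5-hour preincubation, cells received compound for 16 hours at 37 C; substrate development ran 2 hours at room temperature.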

[3] = qHTS assay for small molecule activators of the nuclear factor-kappa B (NF-kB) signaling pathway (AID 651749; active = well fitted activation curve with a large enough effect in the signal ratio; the % refers to the signal ratio; also: series mostly up to about 77 µM; % of control where 0% means no effect); conditions: NF-kB-bla ME-180 cells, beta-lactamase FRET ratio, 16 h; stronger effect = higher value
Method in brief: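 Screening used 2,000 ME-180 reporter cells per well exposed to pinned compound (23 nL) or DMSO; after 16 hr at 37C, beta-lactamase expression under NF-kB control was assessed through FRET.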

[4] = qHTS assay for small molecule disruptors of the mitochondrial membrane potential - 1 hr assay (AID 651754; calls by dose curve; also: nearly all actives have a fitted effect of over 35% in size; also: potency is read from the fitted curve at half-maximal effect)
Method in brief: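 HepG2, 2,000 cells/well, overnight attachment; cpd or DMSO 1 hr, 37C/5% CO2; Mito-MPS dye 30 min, 37C; fluorescence monomer (490/535) and aggregate (540/590).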

[5] = qHTS assay for small molecule disruptors of the mitochondrial membrane potential - 5 hr assay (AID 651755; calls by dose curve; also: nearly all actives have a fitted effect of over 40% in size; also: potency is read from the fitted curve at half-maximal effect)
Method in brief: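 HepG2 cells, attached overnight at 37C, were exposed to compound or DMSO for 5 hr at 37C, 5% CO2. Mito-MPS dye was then added for 30 min, and fluorescence read at 490/535 nm (monomers) and 540/590 nm (aggregates).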

[6] = qHTS assay for environmental chemicals that activate the Aryl hydrocarbon Receptor (AhR) signaling pathway (AID 651777); conditions: 1A2-DRE human hepatoma cells, luciferase, 24 h; activation: stronger effect = higher value; also: nearly all actives have a fitted effect of over 15% in size; also: potency is read from the fitted curve at half-maximal effect; as to activation: % of control where 0% means no effect
Method in brief: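 Concentration–response screening used 1,200 1A2-DRE cells per well, 24 hr compound exposure (37 C, 5% CO2), and One-Glo luminescence as the AhR-driven CYP1A2 reporter signal.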

[7] = target: Peroxisome proliferator-activated receptor alpha (Homo sapiens) (UniProt Q07869); assay: qHTS assay for small molecule agonists of the peroxisome proliferator-activated receptor alpha (PPARalpha) signaling pathway (AID 651778); conditions: PathHunter PPARalpha complementation, chemiluminescence, 6 h; max response: stronger effect = higher value; also: % of control where 0% means no effect
Method in brief: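 Cells plated at 2,000/well and held overnight at 37 C, 5% CO2, then compound added by pin tool for 6 hr; after PathHunter detection reagent and 60 min at room temperature, chemiluminescence from enzyme complementation was read.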

[8] = target: Nuclear receptor ROR-gamma (Homo sapiens) (UniProt P51449); assay: qHTS assay for small molecule antagonists of the retinoid-related orphan receptor gamma (ROR-gamma) signaling pathway (AID 651802); also: nearly all actives have a fitted effect of over 60% in size; also: potency is read from the fitted curve at half-maximal effect
Method in brief: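 CHO, TET-inducible ROR + RORE-LUC reporter, 1536-well qHTS. Compound pinned, doxycycline added, 16hr 37C/5% CO2. ONE-Glo, 30 min RT, luminescence; signal drop scored as antagonism.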

[9] = qHTS assay for small molecule agonists of the antioxidant response element (ARE) signaling pathway measured by Nrf2-dependant transcriptional activity (AID 720636; active = well fitted curve in the direction sought with a large enough effect in the repeat runs; an effect the other way counts as inactive or inconclusive;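 also: HepG2 cells with an ARE-driven luciferase reporter; % of control where 0% means no effect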)
Method in brief: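 Attachment 6 hr at 37 C, then compound versus DMSO vehicle for 16 hr in ARE-luc HepG2 cells (1% dialyzed FBS); luminescence recorded 30 min after ONE-Glo addition at room temperature.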

[10] = qHTS assay for small molecule antagonists of the retinoid-related orphan receptor gamma (ROR-gamma) signaling pathway - cell viability counter screen (AID 720652; active = well fitted curve in the direction sought with a large enough effect in the repeat runs; an effect the other way counts as inactive or inconclusive;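 also: compound exposure lasted 16 hr before ATP read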; also: potency is read from the fitted curve at half-maximal effect)
Method in brief: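 Luminescence from CellTiter-Glo after 30 min at room temperature reported cellular ATP as the cytotoxicity measure. Cells were the CHO reporter line with doxycycline-induced ROR-gamma expression, exposed to compound for 16 hr at 37 C.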

[11] = qHTS assay for small molecule agonists of the antioxidant response element (ARE) signaling pathway measured by Nrf2-dependant transcriptional activity - cell viability counter screen (AID 720653; active = well fitted curve in the direction sought with a large enough effect in the repeat runs; an effect the other way counts as inactive or inconclusive; also: % is scaled to controls: 0 for no effect and ±100 for the full control effect); conditions: ARE-bla HepG2 viability, CellTiter-Glo ATP luminescence, 16 h; max response: stronger effect = lower value
Method in brief: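 ARE-bla HepG2 cells (2,000/well) rested 5 hrs at 37C/5% CO2, then exposed to compounds in DMSO for 16 hrs. Viability was read in the same wells as intracellular ATP by luminescence, 30 min at room temperature after reagent addition.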

[12] = Cell Proliferation Assay against the TMD8 Cell Line (Caspase readout at 8 hrs) (AID 651713); also: potency is read from the fitted curve at half-maximal effect
Method in brief: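 Seed log-phase TMD8 cells, add compound by pin tool, incubate 8 h at 37C under 5% CO2, equilibrate to room temperature, add Caspase-Glo, wait 15 min, read luminescence; percent activity uses DMSO and 9.2 uM bortezomib controls.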

[13] = target: Tyrosine-protein kinase Yes (Homo sapiens) (UniProt P07947); assay: qHTS for small molecule inhibitors of Yes1 kinase: Primary Screen (AID 686947);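 also: plate controls were DMSO with enzyme for no effect and no-enzyme DMSO wells for full effect; nearly all actives have a fitted effect of over 60% in size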
Method in brief: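 Yes1 (4 nM) preincubated 20 min with compound, then 60 min room-temperature reaction with 0.1 mM ATP and 0.3 mg/mL poly(E4Y) in pH 7.5 Tris, 10 mM MgCl2. ADP measured by ADP-Glo luminescence, normalised to enzyme/no-enzyme controls.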

[14] = Cell Proliferation Assay against the TMD8 Cell Line (Caspase readout at 16 hrs) (AID 651712); also: potency is read from the fitted curve at half-maximal effect
Method in brief: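 TMD8 cells (500/well) in phenol-red-free RPMI with glutamine, 5% FBS, were exposed to compounds for 16 h at 37 °C. Caspase 3/7 activation was read by Caspase-Glo luminescence; percent activity normalised to DMSO (0%) and 9.2 uM bortezomib final (100%).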

Sequence of Nuclear receptor ROR-gamma (Homo sapiens) (P51449 whole entry, looked up): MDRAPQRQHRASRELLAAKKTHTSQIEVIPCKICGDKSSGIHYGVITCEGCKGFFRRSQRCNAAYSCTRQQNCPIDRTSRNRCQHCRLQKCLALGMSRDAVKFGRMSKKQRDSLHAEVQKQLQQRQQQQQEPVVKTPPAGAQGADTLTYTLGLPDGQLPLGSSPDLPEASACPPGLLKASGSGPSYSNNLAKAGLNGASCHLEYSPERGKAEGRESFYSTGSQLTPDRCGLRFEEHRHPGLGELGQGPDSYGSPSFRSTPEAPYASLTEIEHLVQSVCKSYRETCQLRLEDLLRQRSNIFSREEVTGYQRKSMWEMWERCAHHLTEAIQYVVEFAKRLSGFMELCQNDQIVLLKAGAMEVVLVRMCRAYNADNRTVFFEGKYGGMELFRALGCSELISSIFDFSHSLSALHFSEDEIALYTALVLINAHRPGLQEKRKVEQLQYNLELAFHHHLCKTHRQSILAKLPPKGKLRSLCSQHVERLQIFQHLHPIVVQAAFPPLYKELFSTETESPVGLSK
Sequence of Peroxisome proliferator-activated receptor alpha (Homo sapiens) (Q07869 whole entry, looked up): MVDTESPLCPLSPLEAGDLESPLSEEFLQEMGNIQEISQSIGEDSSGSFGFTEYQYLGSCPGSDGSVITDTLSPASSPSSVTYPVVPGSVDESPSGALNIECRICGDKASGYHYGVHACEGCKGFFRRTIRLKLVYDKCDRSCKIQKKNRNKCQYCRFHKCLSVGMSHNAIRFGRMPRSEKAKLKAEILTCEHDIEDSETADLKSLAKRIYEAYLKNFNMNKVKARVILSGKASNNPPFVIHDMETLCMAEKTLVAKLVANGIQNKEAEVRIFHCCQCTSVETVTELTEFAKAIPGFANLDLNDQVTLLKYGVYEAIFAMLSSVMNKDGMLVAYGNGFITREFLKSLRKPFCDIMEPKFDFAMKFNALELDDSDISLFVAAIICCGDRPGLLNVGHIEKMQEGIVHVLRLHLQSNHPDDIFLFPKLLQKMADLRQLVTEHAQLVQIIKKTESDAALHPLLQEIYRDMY
Sequence of Tyrosine-protein kinase Yes (Homo sapiens) (P07947 whole entry, looked up): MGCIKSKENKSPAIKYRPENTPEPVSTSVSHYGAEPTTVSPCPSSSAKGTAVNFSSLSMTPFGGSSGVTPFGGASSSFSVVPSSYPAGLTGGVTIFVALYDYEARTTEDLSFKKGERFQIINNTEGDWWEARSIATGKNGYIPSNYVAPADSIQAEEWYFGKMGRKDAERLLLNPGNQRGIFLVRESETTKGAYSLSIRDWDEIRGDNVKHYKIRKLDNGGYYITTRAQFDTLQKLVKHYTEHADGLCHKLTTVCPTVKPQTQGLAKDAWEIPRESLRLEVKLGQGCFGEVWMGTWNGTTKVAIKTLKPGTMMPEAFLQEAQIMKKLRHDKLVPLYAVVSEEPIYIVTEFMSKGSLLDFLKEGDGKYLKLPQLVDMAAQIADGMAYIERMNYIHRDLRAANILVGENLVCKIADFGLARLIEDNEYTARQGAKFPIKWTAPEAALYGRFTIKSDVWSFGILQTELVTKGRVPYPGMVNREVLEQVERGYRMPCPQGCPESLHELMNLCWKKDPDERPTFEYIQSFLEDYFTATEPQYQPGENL

CCOP(=S)(OCC)Oc1cc(C)nc(C(C)C)n1
inactive: Potency [1] | activation [2] -0.592% and 3.54% | activation [3] -0.534% and -0.189% | Potency [4] | Potency [5] | activation [6] 1.79% and 0.131% | max response [7] -5.15% and -1.07% | Potency [8] | Potency [9] | Potency [10] | max response [11] 0.528% and 11.7%

CC(COc1ccccc1)N(CCCl)Cc1ccccc1 (stereo not given)
active: Potency [1] 48.6 µM and 42.2 µM | Potency [10] 42.2 µM
inactive: max response [11] -12.5%

C[C@@H]1[C@@H](C(=O)C[C@H]2O[C@@H]3O[C@]4(C)CC[C@@H]5[C@H](C)CC[C@@H]([C@H]2C)[C@@]35OO4)O[C@@H]2O[C@]3(C)CC[C@H]4[C@H](C)CC[C@@H]1[C@@]24OO3
inactive: Potency [12] | Potency [13]

Oc1ccc(Cl)cc1Cc1ccccc1
active: Potency [1] 54.5 µM and 42.2 µM | Potency [4] 18.8 µM | Potency [5] 21.1 µM
inactive: activation [2] -3.88% and -4.49% | activation [3] -0.62% and 0.873% | activation [6] 0.74% and 2.47% | max response [7] 14% and 4.54% | Potency [9] | Potency [10] | max response [11] 1.75% and 7.8%

Cc1sc2c(c1C)C(c1ccc(Cl)cc1)=N[C@@H](CC(=O)OC(C)(C)C)c1nnc(C)n1-2
inactive: Potency [13]
active: Potency [14] 0.469 µM | Potency [12] 23.5 µM

c1ccc2c(c1)Nc1ccccc1S2
inactive: activation [2] 4.3% and -2.32% | max response [7] -1.15% and -1.18% | Potency [8] | Potency [9] | Potency [10] | max response [11] -25.7% and -9.49%
active: Potency [1] 54.5 µM | Potency [4] 42.2 µM | Potency [5] 66.8 µM

NC(=Nc1ccccc1)Nc1ccccc1
active: Potency [1] 19.3 µM and 18.8 µM | Potency [6] 11.2 µM
inactive: max response [11] 3.18%

C[C@H]1O[C@@H](O[C@H]2[C@@H](O)C[C@H](O[C@H]3[C@@H](O)C[C@H](O[C@H]4CC[C@@]5(C)[C@H](CC[C@@H]6[C@@H]5CC[C@]5(C)[C@@H](C7=CC(=O)OC7)CC[C@]65O)C4)O[C@@H]3C)O[C@@H]2C)C[C@H](O)[C@@H]1O
inactive: activation [2] -10.8% | activation [3] -1.01% | max response [7] -0.744% | Potency [9]

N[C@@H](Cc1ccc(N(CCCl)CCCl)cc1)C(=O)O
active: Potency [1] 54.5 µM and 42.2 µM | Potency [2] 39.8 µM and 25.1 µM | Potency [8] 26.6 µM | Potency [10] 21.1 µM
inactive: activation [3] 3.45% and -0.304% | Potency [4] | Potency [5] | activation [6] 3.17% and 3.79% | max response [7] -0.479% and -0.609% | max response [11] -3.2% and -6.56%
